A selection: hits, their analogues and other compounds. The true share with any hit is near 7.3%.
Rab9 prom act: qHTS Assay for Rab9 Promoter Activators. 320,000 compounds, 2.8% hits. Huh7 Rab9 promoter-luciferase reporter, luminescence, 24 h. Potency, µM (highest dose often 9.22 µM), without a hit: at the top dose activation, negative = inhibition, hits mostly activators; also: % of control where 0% means no effect; nearly all actives have a fitted effect of over 60% in size
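Luminescence read-out: Huh7 cells stably expressing Rab9-luciferase, treated 24 h with compound at 37 °C, then lysed with luciferase reagent for 10 min at ambient before reading.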
ELG1 genotox: qHTS screen for small molecules that induce genotoxicity in human embryonic kidney (HEK293T) cells expressing luciferase-tagged ELG1; HEK293T ELG1-luciferase reporter, luminescence, 16 h; Potency, µM (series often up to 46 µM), without a hit: top-dose activity change, positive = activation, most hits filed as activators; 330,000 compounds, 1.3% hits; also: % of control where 0% means no effect; nearly all actives have a fitted effect of over 60% in size
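Step 1: seed 2,000 HEK293T ELG1-luciferase cells per well. Step 2: add compound or DMSO, incubate 16 hr at 37 °C. Step 3: ONE-Glo, 30 min at room temperature, read luminescence.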
p53 reactivation: qHTS assay for re-activators of p53 using a Luc reporter; Potency, µM (top dose mostly 92.2 µM), inactives show top-dose activity change, positive = activation, hits mostly activators; 320,000 compounds, 0.063% hits; H1299 p53-A138V BP100-luciferase reporter, luminescence, 24 h; AID 504706, 2011; also: % of control where 0% means no effect; nearly all actives have a fitted effect of over 45% in size
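p53-null H1299 cells stably carrying temperature-sensitive p53-A138V and a BP100-luciferase reporter were pinned with compounds (4-point, 1:5 series) and held 24 hrs at 37 deg C. Luminescence was read 10 min after detection reagent.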
SMN2 splice enh: qHTS Assay for Enhancers of SMN2 Splice Variant Expression. 210,000 compounds, 2.8% hits. Potency, µM (highest dose often 46.1 µM), inactives show at the top dose activity change, positive = activation, hits mostly activators. HEK293 SMN2-luciferase splicing reporter, luminescence, 30-36 h; also: % of control where 0% means no effect; nearly all actives have a fitted effect of over 55% in size
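qHTS luciferase splicing reporter: luminescence rises when SMN2 exon 7 is included in transfected HEK293 cells. Compound exposure lasted 30-36 h at 37C, with 4.5 mM final sodium butyrate as control, followed by a ONE-Glo read.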
FLuc modulator: qHTS profiling assay for firefly luciferase inhibitor/activator using purifed enzyme and Km concentrations of substrates (counterscreen for miR-21 project); AID 588342, 2011; purified FLuc, Km substrates, luminescence inhibition; 360,000 compounds, 6.9% hits; Potency, µM (top dose mostly 57.5 µM), inactives show at the highest dose activity change, negative = inhibition, most hits filed as inhibitors;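 also: plate controls were vehicle for no effect and reference inhibitor for full effect; nearly all actives have a fitted effect of over 55% in size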
Target sequence (P08659 whole entry, looked up): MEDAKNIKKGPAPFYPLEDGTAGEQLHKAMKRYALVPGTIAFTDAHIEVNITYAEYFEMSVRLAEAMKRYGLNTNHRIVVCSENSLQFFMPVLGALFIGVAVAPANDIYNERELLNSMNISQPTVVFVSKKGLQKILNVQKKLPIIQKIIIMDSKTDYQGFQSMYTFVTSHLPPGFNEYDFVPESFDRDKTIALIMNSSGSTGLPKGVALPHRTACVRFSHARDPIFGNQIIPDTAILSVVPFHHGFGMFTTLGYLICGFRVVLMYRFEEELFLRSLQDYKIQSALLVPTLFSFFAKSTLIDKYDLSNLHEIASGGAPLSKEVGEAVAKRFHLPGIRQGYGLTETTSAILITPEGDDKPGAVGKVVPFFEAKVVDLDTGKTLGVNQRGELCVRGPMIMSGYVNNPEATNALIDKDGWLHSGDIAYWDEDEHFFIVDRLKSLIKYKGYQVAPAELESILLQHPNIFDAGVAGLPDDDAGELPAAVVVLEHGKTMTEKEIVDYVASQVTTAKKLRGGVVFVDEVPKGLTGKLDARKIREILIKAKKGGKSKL
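Purified P. pyralis luciferase, 10 nM final, with Km-level 10 uM D-luciferin and 10 uM ATP in 50 mM Tris acetate pH 7.5, 10 mM Mg acetate, 0.01% Tween-20, 0.05% BSA; 6-point qHTS titration about 60 µM downward; luminescence read.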
NPC1 prom act: qHTS Assay for NPC1 Promoter Activators. Huh7 NPC1 promoter luciferase reporter, 24 h. 320,000 compounds, 2.4% hits. AID 485313, 2010. Potency, µM (titrated, usually from 9.22 µM), without a hit: at the top dose activation, hits mostly activators; also: % of control where 0% means no effect; nearly all actives have a fitted effect of over 60% in size
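In 1536-well qHTS, Huh7 cells harboring an NPC1 promoter–luciferase construct received compound for 24 h; activation was quantified by luminescence following luciferase reagent addition.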
Active calls of the source: *; u = inconclusive; x = no result shown; [ ] = dose if it differs, or a comment. Calls follow the shape of the dose curve; as a rule, active = well fitted curve in the direction sought with a large enough effect; inconclusive = small, poorly fitted or top-dose-only effect, or another doubt; inactive = no such curve, though single readings can be large; an effect the other way counts as inactive or inconclusive. Potency is read from the fitted curve at half-maximal effect.

SMILES	Rab9 prom act	ELG1 genotox	p53 reactivation	SMN2 splice enh	FLuc modulator	NPC1 prom act
CCN(C(=O)COC(=O)c1cc(-c2ccc(C)o2)nc2ccccc12)C1CCS(=O)(=O)C1 (configuration not stated)	13%	-2%	1%	0%	19µM*	2%
O=C(NN=C1CCCC1)c1n[nH]c2c1CCCC2	0.63µM*	u	11%	22µM*	5.4µM*	2.5µM*
c1coc(-c2nnc(-c3ccc4c(c3)OCO4)o2)c1	u	8.2µM*	u	18µM*	6.7µM*	2µM*
CCN(CC)CCN1C(=O)c2ccccc2NC1c1ccc(N(C)C)cc1 (configuration not stated)	9%	1%	5%	-3%	24µM*	3%
COc1ccc(/C=C2\N=C(c3ccccc3)N(c3ccc(C(=O)O)cc3)C2=O)cc1OC	12%	14%	-2%	x	5.4µM*	13%
COc1ccc(OCC(=O)Nc2cccc(-c3nc4ccccc4o3)c2)cc1	u	u	u	66%	u	4.5µM*
O=C(Nc1ccc(CN2CCOCC2)cc1)c1ccc(-c2cccc(Cl)c2)o1	x	-16%	-7%	-79%	17µM*	-4%
Cc1nn(CC(=O)NC2CC2)c(=O)c2cc3cc(F)ccc3n12	x	x	x	-11%	-4%	x
COc1ccccc1N1CCN(C(CNC(=O)C(=O)NCCc2ccccc2)c2cccnc2)CC1 (configuration not stated)	x	x	x	x	-13%	x
O=C(NCCCn1ccnc1)c1cc(-c2ccc3c(c2)OCO3)on1	-5%[1.84 µM]	u	12%	-5%	u	10%
CC(C)NC(=O)c1cc2c(=O)n3ccccc3nc2s1	0%	-1%	-1%	x	-1%	2%
COc1ccc(COC2OC[C@]3(C)[C@H]4C5=C(CN3C(=O)OC(C)(C)C)[C@H](C)C(CO)C(CO)C5CC[C@@H]24)cc1 (some centres not stated)	x	x	x	-4%	x	x
O=C(Nc1cnc2ccccc2c1)c1ccco1	0.63µM*	u	u	14µM*	7.6µM*	1.4µM*
Cc1cccc(NC(=O)CSc2nnc(-c3cccs3)o2)c1	x	x	x	x	-8%	x
COc1ccc(NC(=O)c2c(Cl)n(C)c3ccccc23)cc1	28%	17%	u	u	9.5µM*	28%
O=C1c2ccccc2C(=O)N1OCc1ccccc1	-5%	-3%	-3%	-4%	u	4%
O=C(N/N=C/c1cc2c(cc1Br)OCO2)c1cccnc1	0%	2%	-1%	u	-17%	4%
COC(=O)CCC(=O)c1oc2ccc(Br)cc2c1N	19%	u	u	11%	7.6µM*	21%
COc1cccc(CNC(=O)Cn2cc3c(n2)-c2c(oc(C(=O)N4CCOCC4)c2C)CC3)c1	x	x	x	x	0%	x
Cc1cc(N2CCN(c3ccccc3Cl)CC2)n2cc(-c3ccccc3)nc2n1	-8%	-21%	-13%	-7%	u	1%
Cc1ccccc1S(=O)(=O)Nc1nc2ccccc2nc1N1CCc2ccccc2C1	-10%	-7%	28µM*	-79%	-14%	2%
Cc1cc(Cl)ccc1OCC(=O)N/N=C1\CCCc2ccccc21	-1%	-3%	-3%	-30%	-8%	-7%
COc1ccccc1NC=C1C(=O)OC(C)(C)OC1=O	9%	0%	10%	9%	11µM*	-4%
Cn1c2ccccc2c(=O)c2ccc(F)cc21	4%	16%	x	x	-6%	-1%
Cc1cc(C)nc(SCC(=O)c2ccc(F)cc2)n1	21%	8%	-13%	x	-13%	9%
SMILES	Rab9 prom act	ELG1 genotox	p53 reactivation	SMN2 splice enh	FLuc modulator	NPC1 prom act
COc1ccc(C2Oc3cc(OC)cc(OC)c3CC2O)cc1 (configuration not stated)	x	x	x	1%	x	x
COc1ccc(C(=O)Nc2nc(N)n(-c3ccccc3)n2)cc1	4%	15%	18%	2%	17µM*	4%
O=C(O)c1cccc(-n2cnc3cccnc32)c1	x	x	x	-3%	-13%	x
CCc1nn(CC(=O)NCCc2ccc(SC)cc2)c(=O)c2cc3sccc3n12	x	x	x	-6%	-5%	x
COc1ccc(/C=C2/CC/C(=C\c3ccc(OC)c(OC)c3OC)C2=O)c(OC)c1OC	-3%	10%	1%	-27%	5%	-5%
O=C(/C=C/Nc1ccc(F)cc1F)c1ccco1	3.5µM*	0.46µM*	-6%	2.8µM*	0.21µM*	u
CC1CN(C(=O)Nc2ccc3c(c2)OCO3)CC(C)O1 (configuration not stated)	27%	u	26%	25%	17µM*	27%
COc1ccc2c(c1)Cc1sc(NC(=O)c3cccs3)nc1-2	2.8µM*	u	u	u	u	4µM*
CCN(CC(=O)Nc1c(F)cccc1F)C(=O)c1cc([N+](=O)[O-])ccc1N1CCCCC1	-2%	-3%	-6%	x	10%	1%
O=C(Nc1cccc(OCc2cc(=O)n3c4c(sc3n2)CCCC4)c1)c1ccc(F)cc1	x	x	x	11%	u	x
C[N+](C)(N)CCC[N+](C)(C)N	x	x	x	-12%[9.22 µM]	x	x
CCN(CC)C(=O)CSc1ncccc1-c1nc2ccccc2[nH]1	1%	5%	0%	x	24µM*	1%
CC(CNC(=O)c1csc2c1CCCCC2)c1ccccc1 (configuration not stated)	x	x	x	11µM*	15µM*	x
Nc1ccccc1SC1CC(=O)N(c2ccc(Cl)c(Cl)c2)C1=O (configuration not stated)	-3%	-5%	3%	x	2%	-4%
CCS(=O)(=O)N1Cc2ccccc2CC1C(=O)Nc1cccc(C)c1 (configuration not stated)	27%	15%	4%	u	24µM*	u
O=C(Nc1ccccc1[N+](=O)[O-])c1cccc(N2C(=O)CCC2=O)c1	17%	5%	9%	x	u	12%
NC(=O)c1ccc(CSc2nc3ccccc3s2)cc1	2.8µM*	u	19%	x	u	u
O=c1c(Cl)c(N2CCCCC2)cnn1-c1nc2ccccc2[nH]1	0.11µM*	u	-11%	-63%	0.38µM*	u
COC(=O)c1cccc(NC(=O)/C=C/c2ccc3c(c2)OCO3)c1	2.5µM*	-8%	27%	-94%	1.3µM*	2.8µM*
Cc1cc(C(=O)Nc2ccccc2)c(C)o1	-2%	u	3%	-16%	u	-3%

Screening data (PubChem BioAssay)
